Reference: PubChem BioAssay (Tox21)
Results filed as inconclusive are left out. Activity calls are given as the source filed them. Unless noted, the call rests on the fitted dose curve; in most records, active means well fitted curve in the direction sought with a large enough effect in the repeat runs; inconclusive means weak or mixed curves; inactive means no such curve, though single readings can be large; an effect the other way counts as inactive or inconclusive.

Columns and labels:
[1] = biological target: Aryl hydrocarbon receptor (Homo sapiens) (UniProt P35869); experiment: qHTS assay to identify small molecule that activate the aryl hydrocarbon receptor (AhR) signaling pathway (AID 743085);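 further: HG2L7.5c1 human HepG2 liver cells with stably integrated DRE-driven firefly reporter; series mostly up to about 70 µM; nearly all actives have a fitted effect of over 15% in size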
Chain of Aryl hydrocarbon receptor (Homo sapiens) (P35869 whole entry, looked up): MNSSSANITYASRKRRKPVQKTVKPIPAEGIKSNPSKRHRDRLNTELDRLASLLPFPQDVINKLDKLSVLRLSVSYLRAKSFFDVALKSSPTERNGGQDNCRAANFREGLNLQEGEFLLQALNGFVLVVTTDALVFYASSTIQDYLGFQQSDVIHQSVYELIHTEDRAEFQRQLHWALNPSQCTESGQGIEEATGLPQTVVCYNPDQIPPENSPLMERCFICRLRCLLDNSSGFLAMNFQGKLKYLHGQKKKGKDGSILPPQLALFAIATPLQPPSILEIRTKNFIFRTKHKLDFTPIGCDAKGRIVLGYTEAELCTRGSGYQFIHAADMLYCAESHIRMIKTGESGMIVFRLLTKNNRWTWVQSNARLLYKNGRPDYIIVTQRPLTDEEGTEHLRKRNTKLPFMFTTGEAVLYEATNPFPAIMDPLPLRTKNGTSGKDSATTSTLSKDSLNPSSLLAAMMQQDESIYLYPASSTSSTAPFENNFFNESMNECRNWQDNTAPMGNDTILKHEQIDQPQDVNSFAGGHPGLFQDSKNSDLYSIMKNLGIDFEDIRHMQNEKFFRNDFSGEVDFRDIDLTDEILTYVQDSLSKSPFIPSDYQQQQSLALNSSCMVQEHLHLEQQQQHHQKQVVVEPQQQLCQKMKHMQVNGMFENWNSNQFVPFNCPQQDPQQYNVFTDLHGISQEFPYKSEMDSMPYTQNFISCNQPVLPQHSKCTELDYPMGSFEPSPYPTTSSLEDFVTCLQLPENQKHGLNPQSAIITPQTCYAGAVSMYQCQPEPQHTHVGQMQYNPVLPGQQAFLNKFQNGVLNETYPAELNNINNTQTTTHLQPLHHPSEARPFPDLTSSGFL
How it was run: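 HepG2 cells (HG2L7.5c1) stably carrying a firefly luciferase reporter driven by 20 dioxin responsive elements were exposed to compound for 24 h at 37C after a 5 h settling period; luminescence rise (ONE-Glo) indicated activation.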

[2] = qHTS assay to identify small molecule that activate the aryl hydrocarbon receptor (AhR) signaling pathway - cell viability counter screen (AID 743086);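 further: HepG2 liver cells carrying the AhR DRE luciferase reporter; series mostly up to about 70 µM; nearly all actives have a fitted effect of over 45% in size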
How it was run: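 Cytotoxicity counter screen: CellTiter-Fluor signal (30 min, 37 C) in 4000 HepG2 cells/well carrying the DRE-luciferase reporter, following 24 h compound exposure at 37 C.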

[3] = biological target: Peroxisome proliferator-activated receptor gamma (Homo sapiens) (UniProt P37231); experiment: qHTS assay to identify small molecule agonists of the peroxisome proliferator-activated receptor gamma (PPARg) signaling pathway (AID 743094; active means well fitted activation curve with a large enough effect in the signal ratio in the repeat runs, not every such curve was filed as active; the % refers to the signal ratio)
Chain of Peroxisome proliferator-activated receptor gamma (Homo sapiens) (P37231 whole entry, looked up): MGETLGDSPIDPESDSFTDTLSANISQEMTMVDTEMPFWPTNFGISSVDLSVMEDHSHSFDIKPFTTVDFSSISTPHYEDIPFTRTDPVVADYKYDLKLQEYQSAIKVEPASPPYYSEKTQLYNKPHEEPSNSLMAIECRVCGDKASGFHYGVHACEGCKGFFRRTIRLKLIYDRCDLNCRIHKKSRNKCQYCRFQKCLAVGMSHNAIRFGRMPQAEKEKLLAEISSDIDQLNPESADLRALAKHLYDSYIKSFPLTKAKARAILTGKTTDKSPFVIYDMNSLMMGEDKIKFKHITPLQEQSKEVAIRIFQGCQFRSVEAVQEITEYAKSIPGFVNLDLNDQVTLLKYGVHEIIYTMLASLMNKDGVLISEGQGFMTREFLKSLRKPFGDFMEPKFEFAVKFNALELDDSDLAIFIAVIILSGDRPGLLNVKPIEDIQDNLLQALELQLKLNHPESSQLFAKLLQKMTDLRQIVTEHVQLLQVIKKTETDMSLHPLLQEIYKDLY
How it was run: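 Reporter activation was scored by fluorescence of cleaved LiveBLAzer B/G substrate (1 h, room temperature) in PPARg-bla HEK293H cells previously treated 17 h at 37C with DMSO-dissolved compounds.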

[4] = qHTS assay to identify small molecule antagonists of the peroxisome proliferator-activated receptor gamma (PPARg) signaling pathway - cell viability counter screen (AID 743194); settings: Potency: co-treated with 50 nM rosiglitazone; further: nearly all actives have a fitted effect of over 55% in size
How it was run: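 Viability was measured as CellTiter-Glo luminescence in GeneBLAzer PPARg UAS-bla HEK293H cells. These cells had been exposed 17 h at 37 C to compounds together with rosiglitazone at 50 nM final, with the beta-lactamase readout taken in the same wells.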

[5] = qHTS assay for small molecule agonists of the antioxidant response element (ARE) signaling pathway (AID 743202; active means well fitted activation curve with a large enough effect in the signal ratio in the repeat runs, not every such curve was filed as active; the % refers to the signal ratio)
How it was run: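 After 16 hours of compound treatment at 37 C, HepG2 cells with a stably integrated ARE-driven beta-lactamase reporter were loaded 2 hours at room temperature with LiveBLAzer B/G FRET substrate and fluorescence intensity measured.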

[6] = qHTS assay for small molecule activators of the heat shock response signaling pathway - cell viability counter screen (AID 743209); further: nearly all actives have a fitted effect of over 50% in size
How it was run: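 Viability of HSE-bla HeLa cells is measured with CellTiter-Glo in the wells already used for the reporter read. Compound exposure lasts 5 h at 37 C, and luminescence is read after 30 min at room temperature.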

[7] = qHTS assay for small molecule activators of the heat shock response signaling pathway (AID 743210; active means well fitted activation curve with a large enough effect in the signal ratio in the repeat runs, with a control signal flat, not every such curve was filed as active; the % refers to the signal ratio; further: series mostly up to about 63 µM)
How it was run: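 Compound exposure lasted 5 h at 37 C in HeLa cells carrying a heat-shock-element-driven beta-lactamase reporter. Read-out: fluorescence intensity after 2.5 h room-temperature loading with LiveBLAzer B/G FRET substrate.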

[8] = qHTS assay to identify small molecule agonists of the peroxisome proliferator-activated receptor delta (PPARd) signaling pathway - cell viability counter screen (AID 743211); further: nearly all actives have a fitted effect of over 55% in size
How it was run: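 PPARd-bla HEK293H cells (UAS-beta-lactamase reporter) were treated with compounds for 17 h at 37 C. Viability was then read in the same wells by CellTiter-Glo luminescence after 30 min at room temperature.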

[9] = qHTS assay to identify small molecule antagonists of the peroxisome proliferator-activated receptor delta (PPARd) signaling pathway - cell viability counter screen (AID 743213); further: nearly all actives have a fitted effect of over 50% in size
How it was run: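 Viability counter-screen, qHTS format: PPARd-bla HEK293H, L165041 300 nM final, 17 h compound exposure at 37 C, CellTiter-Glo luminescence after 30 min RT.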

[10] = biological target: Bile acid receptor (Homo sapiens) (UniProt Q96RI1); experiment: qHTS assay to identify small molecule antagonists of the farnesoid-X-receptor (FXR) signaling pathway (AID 743217; active means well fitted inhibition curve with a large enough effect in the signal ratio in the repeat runs, not every such curve was filed as active; the % refers to the signal ratio)
Chain of Bile acid receptor (Homo sapiens) (Q96RI1 whole entry, looked up): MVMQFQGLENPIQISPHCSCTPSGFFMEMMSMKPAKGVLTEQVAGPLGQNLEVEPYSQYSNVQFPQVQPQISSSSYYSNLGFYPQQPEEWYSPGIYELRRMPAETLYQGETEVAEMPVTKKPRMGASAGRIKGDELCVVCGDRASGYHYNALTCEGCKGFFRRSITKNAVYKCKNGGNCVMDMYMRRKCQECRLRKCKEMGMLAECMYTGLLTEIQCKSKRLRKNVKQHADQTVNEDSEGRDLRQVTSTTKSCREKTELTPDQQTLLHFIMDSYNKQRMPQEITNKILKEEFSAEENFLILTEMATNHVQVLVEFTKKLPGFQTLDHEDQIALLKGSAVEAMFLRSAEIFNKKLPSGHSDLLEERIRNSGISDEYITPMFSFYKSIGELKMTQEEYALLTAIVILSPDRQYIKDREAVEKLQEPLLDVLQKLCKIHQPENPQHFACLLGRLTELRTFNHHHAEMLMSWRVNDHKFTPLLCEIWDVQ
How it was run: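 Screen of the Tox21 10K library in quantitative HTS format using FXR-UAS-bla HEK 293T reporter cells. Agonist chenodeoxycholic acid, 50 uM final, added with compounds; 16 h incubation at 37 °C; beta-lactamase FRET fluorescence measured.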

[11] = qHTS assay to identify small molecule agonists of the farnesoid-X-receptor (FXR) signaling pathway - cell viability counter screen (AID 743218); further: nearly all actives have a fitted effect of over 45% in size
How it was run: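 Viability of FXR-bla HEK 293T cells is measured by ATP-based CellTiter-Glo luminescence following 16 h compound treatment at 37 C and a prior 2 h room-temperature beta-lactamase substrate step.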

[12] = biological target: Bile acid receptor (Homo sapiens) (UniProt Q96RI1); experiment: qHTS assay to identify small molecule agonists of the farnesoid-X-receptor (FXR) signaling pathway (AID 743220; active means well fitted activation curve with a large enough effect in the signal ratio in the repeat runs, not every such curve was filed as active; the % refers to the signal ratio)
How it was run: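 FXR-UAS-bla HEK 293T cells carrying a UAS-driven beta-lactamase reporter were plated for 5 h at 37C/5% CO2, then exposed to DMSO-dissolved Tox21 10K compounds for 16 h at 37C. A LiveBLAzer B/G FRET substrate was loaded for 2 h at room temperature before fluorescence reading.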

[13] = qHTS assay to identify small molecule antagonists of the farnesoid-X-receptor (FXR) signaling pathway - cell viability counter screen (AID 743221; active means well fitted cell-killing curve with a large enough effect in the repeat runs, not every such curve was filed as active; further: nearly all actives have a fitted effect of over 50% in size)
How it was run: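 FXR-UAS-bla HEK 293T cells were treated with test compounds plus chenodeoxycholic acid (50 uM final) for 16 h at 37 C. Cell viability in the same wells was then read as CellTiter-Glo luminescence after 30 min at room temperature.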

[14] = qHTS assay to identify small molecule agonists of the vitamin D receptor (VDR) signaling pathway - cell viability counter screen (AID 743224); further: series mostly up to about 63 µM; nearly all actives have a fitted effect of over 50% in size
How it was run: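 Compounds were pin-transferred onto VDR-bla cells plated 4 h earlier; following 16 h incubation at 37C, cell viability was quantified by CellTiter-Glo luminescence after 30 min at room temperature.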

[15] = qHTS assay for small molecule agonists of the antioxidant response element (ARE) signaling pathway - cell viability counter screen (AID 743203; calls by dose curve; further: nearly all actives have a fitted effect of over 55% in size)
How it was run: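 Viability counter screen: stably transfected ARE-bla HepG2 line, 16 hrs compound exposure at 37C/5% CO2, ATP-based CellTiter-Glo luminescence measured in the reporter wells.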

[16] = biological target: Vitamin D3 receptor (Homo sapiens) (UniProt P11473); experiment: qHTS assay to identify small molecule agonists of the vitamin D receptor (VDR) signaling pathway (AID 743222; calls by dose curve)
Chain of Vitamin D3 receptor (Homo sapiens) (P11473 whole entry, looked up): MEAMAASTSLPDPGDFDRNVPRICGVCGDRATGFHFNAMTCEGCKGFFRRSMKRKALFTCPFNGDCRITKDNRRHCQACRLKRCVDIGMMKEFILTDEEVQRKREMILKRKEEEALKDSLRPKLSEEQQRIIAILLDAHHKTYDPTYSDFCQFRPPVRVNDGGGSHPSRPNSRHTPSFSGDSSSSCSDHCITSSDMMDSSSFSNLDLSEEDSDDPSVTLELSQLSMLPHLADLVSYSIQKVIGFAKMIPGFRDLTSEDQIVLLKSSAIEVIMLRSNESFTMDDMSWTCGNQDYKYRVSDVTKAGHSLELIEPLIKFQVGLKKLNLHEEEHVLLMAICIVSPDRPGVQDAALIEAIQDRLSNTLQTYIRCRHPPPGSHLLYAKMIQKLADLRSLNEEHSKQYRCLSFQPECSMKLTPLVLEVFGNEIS
How it was run: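 Fluorescence from cleaved LiveBLAzer B/G FRET substrate served as readout. VDR-bla cells had been treated 16 h at 37C with test compounds in DMSO, following a 4 h settling period, and substrate was loaded for 2 h at RT.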

[17] = biological target: Vitamin D3 receptor (Homo sapiens) (UniProt P11473); experiment: qHTS assay to identify small molecule antagonists of the vitamin D receptor (VDR) signaling pathway (AID 743223; active means well fitted inhibition curve with a large enough effect in the signal ratio in the repeat runs, not every such curve was filed as active; the % refers to the signal ratio)
How it was run: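 VDR-bla cells were plated, incubated 4 h at 37C, then given compound and 1alpha,25-dihydroxyvitamin D3 (3 nM final). After 16 h at 37C, LiveBLAzer B/G FRET substrate was added for 2 h at room temperature and fluorescence read.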

[18] = biological target: Peroxisome proliferator-activated receptor delta (Homo sapiens) (UniProt Q03181); experiment: qHTS assay to identify small molecule agonists of the peroxisome proliferator-activated receptor delta (PPARd) signaling pathway (AID 743212; calls by dose curve)
Chain of Peroxisome proliferator-activated receptor delta (Homo sapiens) (Q03181 whole entry, looked up): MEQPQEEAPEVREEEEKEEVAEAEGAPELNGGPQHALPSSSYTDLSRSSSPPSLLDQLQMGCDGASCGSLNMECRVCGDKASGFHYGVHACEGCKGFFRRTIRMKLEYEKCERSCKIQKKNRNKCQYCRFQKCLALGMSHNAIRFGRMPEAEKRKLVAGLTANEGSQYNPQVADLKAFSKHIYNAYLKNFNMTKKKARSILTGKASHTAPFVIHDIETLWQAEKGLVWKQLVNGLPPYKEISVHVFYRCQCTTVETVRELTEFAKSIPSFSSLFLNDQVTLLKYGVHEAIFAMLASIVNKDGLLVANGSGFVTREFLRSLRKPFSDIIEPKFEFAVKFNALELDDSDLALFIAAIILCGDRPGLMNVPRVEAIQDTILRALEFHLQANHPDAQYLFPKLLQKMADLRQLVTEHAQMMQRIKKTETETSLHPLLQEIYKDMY
How it was run: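 Beta-lactamase reporter readout: a ratiometric FRET signal from the LiveBLAzer substrate after 2 h at room temperature. Compound exposure at 37 °C in PPARδ-bla HEK293H cells driven by an upstream activator sequence.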

[19] = biological target: Peroxisome proliferator-activated receptor gamma (Homo sapiens) (UniProt P37231); experiment: qHTS assay to identify small molecule antagonists of the peroxisome proliferator-activated receptor gamma (PPARg) signaling pathway (AID 743191; calls by dose curve; further: series mostly up to about 63 µM; nearly all actives have a fitted effect of over 30% in size)
How it was run: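 Beta-lactamase reporter under UAS control in HEK293H PPARg-bla cells; compound treatment 17 h at 37C. Read-out: fluorescence intensity after 1 h room-temperature incubation with LiveBLAzer B/G FRET substrate.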

[20] = biological target: Peroxisome proliferator-activated receptor delta (Homo sapiens) (UniProt Q03181); experiment: qHTS assay to identify small molecule antagonists of the peroxisome proliferator-activated receptor delta (PPARd) signaling pathway (AID 743215; active means well fitted inhibition curve with a large enough effect in the signal ratio in the repeat runs, not every such curve was filed as active; the % refers to the signal ratio;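 further: cells stimulated with agonist L165041 at 300 nM final during compound exposure; series mostly up to about 62 µM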)
How it was run: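 Plated HEK293H PPARd-bla cells rested 5 h at 37 C and 5% CO2. Compound, then agonist L165041 at 300 nM final, was added; 17 h at 37 C followed. Substrate loading, 2 h room temperature, fluorescence measured.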

Measured: Potency

Cc1cccc(C#N)c1
inactive: [1] | [2] | [3] | [4] | [5] | [6] | [7] | [8] | [9] | [10] | [11] | [12] | [13] | [14]

ClCCOCOCCCl
inactive: [1] | [2] | [3] | [4] | [5] | [15] | [6] | [7] | [8] | [9] | [10] | [11] | [12] | [13] | [16] | [17] | [14]

CSc1nc(N=[N+]=[N-])nc(NC(C)C)n1
inactive: [1] | [2] | [3] | [4] | [15] | [6] | [7] | [8] | [18] | [11] | [13] | [16] | [17] | [14]

CC(=O)C(Cl)Cl
inactive: [1] | [2] | [3] | [19] | [5] | [15] | [6] | [7] | [8] | [18] | [9] | [20] | [10] | [11] | [12] | [13] | [14]

CNCC(=O)c1ccc(O)c(O)c1
inactive: [1] | [2] | [3] | [19] | [4] | [15] | [6] | [8] | [11] | [13] | [16] | [14]

COC(=O)c1ccccc1S(=O)(=O)NC(=O)Nc1nc(C)cc(C)n1
inactive: [1] | [2] | [3] | [19] | [4] | [6] | [8] | [9] | [11] | [13] | [16] | [17] | [14]

ClC(Cl)C(Cl)Cl
inactive: [1] | [2] | [3] | [4] | [15] | [6] | [7] | [8] | [9] | [10] | [11] | [12] | [13] | [17] | [14]

CCc1cc2c(s1)-n1c(C)nnc1CN=C2c1ccccc1Cl
inactive: [1] | [2] | [3] | [4] | [5] | [6] | [7] | [8] | [18] | [9] | [20] | [10] | [11] | [13] | [16] | [17] | [14]

CNC(=O)O/N=C(\C)SC
inactive: [1] | [2] | [3] | [19] | [15] | [6] | [7] | [8] | [18] | [9] | [20] | [11] | [13] | [17] | [14]
